Measured values as given in PubChem BioAssay (EPA / NIEHS).
Active and inactive are the calls of the source. Rule for the calls: active = hit-call score of the fitted dose curve at least 0.9, where 1 is the maximum; inactive = score below 0.9.

These molecules were tested on Thyroid Hormone Responsive (THRSP), THRSP (gene 7069) (assay: LTEA_HepaRG_THRSP: Life Technologies and Expression Analysis (LTEA) Assay for Thyroid Hormone Responsive (THRSP) using HepaRG (AID 2283536)). Conditions: mRNA level, 48 h; actives raise or lower the signal.
Description: LTEA_HepaRG is a cell based, multiplexed-readout assay that uses HepaRG, a human liver cell line, with measurements taken at 48 hours after chemical dosing on a 96-well plate.LTEA_HepaRG_THRSP is one of 102 assay component(s) measured in the LTEA HepaRG cell culture assay. It is a marker of NR mediated metabolism.Data from the assay component LTEA_HepaRG_THRSP was analyzed into 1 endpoint. This assay endpoint, LTEA_HepaRG_THRSP, was analyzed with bidirectional fitting relative to DMSO as the negative control and baseline of activity. Using a type of inducible reporter, measures of mRNA induction for gain or loss-of-signal activity can be used to understand regulation of transcription factor activity. To generalize the intended target to other relatable targets, this assay endpoint is annotated to the growth factor intended target family, where the subfamily is NR mediated metabolism.
A total of 1060 chemcials from the ToxCast library were tested in eight-point concentration-response experiments. Cell culture and cytotoxicity assays were conducted at Thermo Fisher Scientific's Custom Services facility (Madison, WI). A single lot of human HepaRG cells (Thermo Fisher Scientific, Frederick, MD) was used for the cell culture experiments. 96-well format collagen type I coated plates of human HepaRG cells were prepared using established methods. Briefly, cryopreserved HepaRG cells were thawed, plated at a density of approximately 100,000 cells/well in HepaRG Thaw, Plate, and General Purpose media (HPRG770, Thermo Fisher Scientific), and incubated for 48 hours. 0.5% DMSO was selected as vehicle control to balance the requisite need of DMSO in HepaRG cultures to maintain differentiation (for example, baseline metabolism, proportions of hepatocytes vs. cholangiocytes), while enabling further hepatic receptor pathway activation (for example, PXR and CAR) in response to chemical exposure. 48 hours after plating, the culture medium was replaced with HepaRG Serum-Free Incudtion Media. Cells were exposed to each test chemical in duplicate and maintained in CO2 incubators for another 48 hours. Chemical plates were thawed to room temperature and 200x concentrations of treatment groups were prepared. 8-point conentration-reponse curves were made with the highest exposure at 100 uM, followed by half-log dilutions, all in 0.5% DMSO. Each test plate contained variouse controls, induction positive controls (1mM phenobarbital), cytotoxicity positive controls ([…] aflatoxin B1), vehicle controls (0.5% DMSO), and total lysis controls (0.5% DMSO). Cell morphology images were taken using an Essen IncuCyte FLR automated microscope, with six 96-well plates imaged in about 24 minutes. Images were captured and exported and JPEG files. Spent culture media was transfered to black-well plates for the LDH assay, and remaining media was sorted at -80 C for later use. Cells were treated with RLT buffer and frozen until shipped for gene expression analysis. Total RNA was isolated from the cell suspension in 75 uL of Buffer RLT (Qiagen, Germantown, MD 20874) by Quintiles/Expression Analysis (Durham, NC) using a custom isolation procedure. Total RNA from each plate well was transferred to a preamplification plate. Fluidigm's 96.96 Dynamic ArrayTM (Fluidigm, Amsterdam, the Netherlands) technology was used for gene expression analyses by quantitative reverse transcription polymerase chain reaction (qRT-PCR, performed by Quintiles/Expression Analysis, Durham, NC)89. Standard TaqManTM Assays (Applied Biosystems/ThermoFisher Scientific, Foster City, CA) were used to assess the expression of 93 genes selected based on their selectivity and sensitivity to important hepatic receptors known to be modulated by environmental chemicals; importance in human hepatocyte functionality; and hepatotoxicity. […]

Row | Structure (SMILES) | AC50 | outcome
1 | c1ccc(C[n+]2cccc3ccccc32)cc1 | 50 µM (active) | 
2 | CC(C)(C)c1cc(/C=C2\SC(N)=NC2=O)cc(C(C)(C)C)c1O |  | inactive
3 | CCCCCCCC[Si](OCC)(OCC)OCC |  | inactive
4 | CC(=O)N1CCN(c2ccc(OC[C@H]3CO[C@](Cn4ccnc4)(c4ccc(Cl)cc4Cl)O3)cc2)CC1 | 12.7 µM (active) | 
5 | CCN(Cc1cccnc1)C(=O)c1cccc(Cl)c1[C@]1(C)C(=O)N(Cc2ccc(OC)cc2OC)c2ccc(Cl)cc21 | 24 µM (active) | 
6 | Cc1oc2c(NC(=O)c3c(Cl)cccc3Cl)cccc2c1C(C)(C)O | 86.8 µM (active) | 
7 | CCCCCCCCCCCCO |  | inactive
8 | CN1C(=O)CC[C@H]1c1cccnc1 |  | inactive
9 | COc1cccc([C@H](O)C2CCN(CCc3ccc(F)cc3)CC2)c1OC |  | inactive
10 | C[C@]12CC[C@@H]3c4ccc(O)cc4CC[C@H]3[C@@H]1CC[C@H]2O |  | inactive
11 | O=C(Nc1ccc(Cl)cc1)Nc1ccc(Cl)c(Cl)c1 |  | inactive
12 | Clc1ccccc1C(c1ccccc1)(c1ccccc1)n1ccnc1 | 29.9 µM (active) | 
13 | O=c1c(-c2ccc(O)cc2)coc2cc(O)cc(O)c12 |  | inactive
14 | c1ccc2ccccc2c1 |  | inactive
15 | CN1C(=O)N(c2ccccc2Br)Cc2cnc(Nc3ccc4c(c3)OCC(CO)O4)nc21 (stereo not given) |  | inactive
16 | CC(C)(c1cc(Br)c(O)c(Br)c1)c1cc(Br)c(O)c(Br)c1 |  | inactive
17 | CCCOC(=O)c1cc(O)c(O)c(O)c1 |  | inactive
18 | CCO[Si](CCCNC(N)=O)(OCC)OCC |  | inactive
19 | Cc1ccc(C(C)C)cc1 |  | inactive
20 | CCCC(=O)OCCC(C)C |  | inactive

Row | Structure (SMILES) | AC50 | outcome
21 | COCC(C)OCC(C)OCC(C)O (stereo not given) |  | inactive
22 | NCc1cccc(C2CCN(C(=O)c3ccc(C#Cc4ccccc4F)o3)CC2)c1 | 83.9 µM (active) | 
23 | COc1cc(C(=O)NC2CCN(C)CC2)ccc1Nc1ncc2c(n1)N(C1CCCC1)CC(F)(F)C(=O)N2C | 0.923 µM (active) | 
24 | CCCCCCCCCCCC[N+](C)(C)C |  | inactive
25 | CC1(C)NC(=O)N(c2ccc([N+](=O)[O-])c(C(F)(F)F)c2)C1=O |  | inactive
26 | O=CCCCC=O |  | inactive
27 | CC(O)CC(C)(C)O (stereo not given) |  | inactive
28 | Cc1cc2c(cc1C(F)(F)F)N(C(=O)Nc1ccc(Oc3cccnc3C)nc1)CC2 |  | inactive
29 | OCCO |  | inactive
30 | CC(C)(O)c1ccc(CNC(=O)c2cccnc2Oc2ccc3nonc3c2)cc1 | 60.8 µM (active) | 
31 | CC[C@@H]1C[C@H](N(Cc2cc(C(F)(F)F)cc(C(F)(F)F)c2)C(C)=O)c2cc(C(F)(F)F)ccc2N1C(=O)OC(C)C |  | inactive
32 | O=C(O)c1ccccc1C(=O)OCc1ccccc1 |  | inactive
33 | CCCCOC(=O)CC(CC(=O)OCCCC)(OC(C)=O)C(=O)OCCCC |  | inactive
34 | CCCCCCCCCCCO |  | inactive
35 | CCCCOC(=O)c1ccc(O)cc1 |  | inactive
36 | CN(C)C(=O)C1(N2CCCCC2)CCN(CC[C@@]2(c3ccc(Cl)c(Cl)c3)CN(C(=O)c3ccccc3)CCO2)CC1 | 24.2 µM (active) | 
37 | Oc1ccccc1 |  | inactive
38 | Cc1cc(F)ccc1-c1cc(N2CC[C@@H](O)[C@H]2CO)ncc1N(C)C(=O)C(C)(C)c1cc(C(F)(F)F)cc(C(F)(F)F)c1 | 20.6 µM (active) | 
39 | O=c1ccc2ccccc2o1 |  | inactive
40 | O=C(OCCCCCCOC(=O)c1ccccc1)c1ccccc1 |  | inactive
